# In the library only some 3.6% were active in any assay of this set; here they are far more common.
# Pf apPOL inh: Pf-apPOL DNA polymerase inhibition | Recombinant Pf-apPOL, molecular beacon fluorescence, 1.5 h | inhibition, % at 10 µM | 210,000 compounds, 0.25% hits
# mHTT CaM bind: inhibitors of human mutant huntingtin-calmodulin interaction | 190,000 compounds, 3.6% hits | AID 1671202 | AlphaScreen His-mHTT/GST-CaM binding, luminescence | inhibition, % at 15 µM;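 also: 0% = both proteins with DMSO and 100% = one protein alone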
# An asterisk follows results filed as active; i = inactive; nt = no result given; + = active, no number. Rule as the data show it: active = inhibition above about 50%; inactive = the rest.
SMILES,Pf apPOL inh,mHTT CaM bind
CCc1ccc(C2=C/C(=C\c3ccc(C)o3)C(=O)O2)cc1,7,69*
Cc1cccc(-n2ccnc2SCC(=O)Nc2cccc(C(F)(F)F)c2)c1C,-8,17
CCOCC(O)CSc1nc(C)cc(C)n1 (configuration not stated),nt,-1
C1=CC2CC1CC21COC(c2ccc3oc4ccccc4c3c2)OC1 (configuration not stated),nt,-17
O=C(CSCc1ccccc1)Nc1cccc(-c2cn3cccnc3n2)c1,-6,52*
COc1ccccc1C(=O)N1CCCC1COc1ccc(C(=O)NC2CC2)cc1 (configuration not stated),1,-6
Cc1ccc2nc3c(c(C(=O)NC(C)C)c2c1)CCCC3,2,12
Cc1cccc(-c2cc3n(n2)CCCN(C(=O)c2ccncc2)C3)c1,-2,11
COc1ccc(C2CC(=O)Oc3c(C(CCN4CCCC(C)C4)c4cc(OC)c(OC)c(OC)c4)c(OC)cc(OC)c32)cc1 (configuration not stated),-6,61*
O=C(c1ccco1)N1CCCC2(CC(c3cccc(Cl)c3)=CO2)C1 (configuration not stated),-4,90*
CCC1(C)Oc2ccccc2C2CC(c3ccccc3)=NN21 (configuration not stated),0,44
Oc1ccc(C2CC(c3ccccc3O)=NN2)cc1 (configuration not stated),-1,96*
Cc1cccc(CN2CCN(C3CCN(C(=O)Nc4cc(C)cc(C)c4)CC3)C2=O)c1,-4,4
CC1(C)CC(=O)C2=C(C1)NC1=C(C(=O)c3ccccc31)C2c1ccc(O)cc1 (configuration not stated),-4,50
O=C(C1CCC1)N1CCCC(c2ccnc(Nc3ccccc3)n2)C1 (configuration not stated),-2,24
C=CCNC(=O)C1CCN(C(=O)Cc2ccccc2)CC1,-2,2
CN(C)c1ccc(C2(c3ccc(N(C)C)cc3)OC(=O)c3ccccc32)cc1,1,86*
COCC(=O)N1CCC(CCOCc2cccc(F)c2)CC1,5,-3
O=C(C1CCC(CNS(=O)(=O)c2cccs2)CC1)N1CCN(c2ccc(F)cc2)CC1 (configuration not stated),4,30
COCC(C)NC(=O)C(c1ccccc1)c1ccccc1 (configuration not stated),-9,-9
CCc1c(C)c(C#N)c2nc3ccccc3n2c1NCCO,73*,-3
Cn1c(=O)c2c(nc3n2CC(c2ccc(Br)cc2)=NN3Cc2ccccc2)n(C)c1=O,-3,0
COc1cc(O)c(C(CCN2CCCC(C)C2)c2cc(OC)c(OC)c(OC)c2)c(OC)c1 (configuration not stated),-6,9
COc1ccc(NC(=O)c2c(NC(=O)CN3CCCC3)sc3c2CCC3)c(OC)c1,-7,-2
COc1ccc(NCN2C(=O)S/C(=C\c3ccccc3OC)C2=O)cc1,7,52*
SMILES,Pf apPOL inh,mHTT CaM bind
COc1ccc2c(c1)Nc1ccccc1S2,nt,63*
COc1cccc(OC)c1C(=O)N1CCCC1c1cc(C)no1 (configuration not stated),-9,5
O=C(O)CN1C(=O)C(=Cc2ccccc2O)SC1=S,0,17
Cc1ccc(C)c(NC(=O)C2CC(=O)N(CCc3c[nH]c4ccc(Cl)cc34)C2)c1 (configuration not stated),1,67*
C=CCNC(=O)CSc1nc2sc3c(c2c(=O)[nH]1)CCCC3,-3,5
Cc1ccc(C)c(NCc2ccncc2)c1,3,2
N#Cc1nc(COc2ccc(Br)cc2)oc1N1CCN(Cc2ccccc2)CC1,-1,48
Cn1nc(COc2ccccc2)c2c1CCN(S(C)(=O)=O)C2,-3,-1
CN(Cc1ccccc1)Cc1cncc(-c2cc3ccccc3s2)c1,-2,80*
CC(C)CN1CCn2cc(C(=O)N3CCN(c4ccccc4)CC3)nc2C1,-6,58*
Fc1ccc(-c2cc3n(c2)CCn2cccc2-3)c(F)c1,-2,100*
Cc1ccc(/C=C2\CS/C(=C\c3ccc(C)o3)C2=O)o1,3,100*
O=C(Cc1ccccc1Cl)N1CCC(c2nnc(C(F)(F)F)o2)CC1,-7,-4
Cc1nc(C)c(Cc2ccc(Cl)cc2)c(N2CCN(C(=O)C3CCC3)CC2)n1,3,93*
COc1ccc(-c2ccccc2)cc1NCc1cc(OC)c(O)c([N+](=O)[O-])c1,3,66*
O=C(NN1CCOCC1)c1ccc(-c2ccccc2)cc1,0,0
N#CC1=C(N)Nc2oc(-c3ccccc3)nc2C1c1cccs1 (configuration not stated),-12,4
CCc1c(C2CCN(C(=O)Nc3ccc(F)c(Cl)c3)CC2)noc1N,-4,3
Cc1cc(C(F)(F)F)nc(SCC(=O)Nc2cc(C)on2)n1,-3,-6
Cc1ccc(NC(=O)Cn2cnc(C)c(C)c2=O)cc1,-2,4

# Screens deposited in PubChem BioAssay by University of Kansas High Throughput Screening Laboratory.
